Laboratory results as given in PubChem BioAssay (NCATS).
Results filed as inconclusive are left out. Where a call stands in place of a potency, no number is given. Unmarked numbers belong to inactive results. Activity calls are given as the source filed them. Calls follow the shape of the dose curve; as a rule, active = well fitted cell-killing curve with a large enough effect; inconclusive = small, poorly fitted or top-dose-only effect, or effect the other way; inactive = no such curve, though single readings can be large or run the other way.

Tests used:
[1] = Viability qHTS for spleen associated tyrosine kinase inhibitor (SYKi) naive MV4-11 cells (AID 1963823); also: nearly all actives have a fitted effect of over 40% in size
Method in brief: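 CellTiter-Glo luminescence, 10 min room-temperature incubation, gave viability. Cells: naive MV4-11 (500/well), treated 72 hr at 37 C, 5% CO2.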

[2] = Viability qHTS for spleen associated tyrosine kinase inhibitor (SYKi) drug resistant MV4-11 cells (AID 1963824); also: nearly all actives have a fitted effect of over 35% in size
Method in brief: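 SYK inhibitor-resistant MV4-11 AML cells, 500 per well, added to predispensed compounds and incubated 72 hr at 37 C, 5% CO2. Viability measured by CellTiter-Glo luminescence after 10 min at room temperature.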
Potency is read from the fitted curve at half-maximal effect.

Compound | viability (% of control) [1] | viability, % of control [2] | Potency [1] | Potency [2]
C/C=C(\C)C(=O)OC[C@H]1O[C@@H](O[C@H]2[C@@H](O[C@H]3O[C@H](COC(=O)/C(C)=C/C)[C@@H](O)[C@H](O)[C@H]3O[C@@H]3O[C@H](COC(=O)/C(C)=C/C)[C@@H](O)[C@H](OC(=O)/C(C)=C/C)[C@H]3O)O[C@H](COC(=O)/C(C)=C/C)[C@@H](O)[C@@H]2O)[C@H](O)[C@@H](O)[C@@H]1O | 68.7% [at 9.25 µM] | 65.9% [at 9.25 µM] | – | –
CC(O)(CC(=O)O)CC(=O)OCc1ccc(O[C@@H]2O[C@H](CO)[C@@H](O)[C@H](O)[C@H]2O)cc1 (stereo partly drawn) | – | – | inactive | inactive
C=C[C@H]1C(O[C@@H]2O[C@H](CO)[C@@H](O)[C@H](O)[C@H]2O)OC=C2C(=O)N3CCc4c([nH]c5ccccc45)C3CC21 (stereo partly drawn) | – | – | inactive | inactive
OC[C@H]1O[C@@H](O[C@H]2[C@H](O)[C@@H](CO)O[C@@H](OCc3ccccc3)[C@@H]2O[C@@H]2OC[C@](O)(CO)[C@H]2O)[C@H](O)[C@@H](O)[C@@H]1O | – | – | inactive | inactive
COc1cc(CCO)ccc1O[C@@H]1O[C@H](CO)[C@@H](O)[C@H](O)[C@H]1O | – | – | inactive | inactive
CC(O)CO[C@@H]1O[C@H](CO)[C@@H](O)[C@H](O)[C@H]1O (stereo partly drawn) | – | – | inactive | inactive
CNc1ccc([N+](=O)[O-])c(Nc2ccc3[nH]ncc3c2)n1 | – | – | 2.59 µM (active) | 5.8 µM (active)
O=C(O)c1ccnc2cc(C(OCC3CCC(F)(F)CC3)c3ccccc3Cl)[nH]c12 (stereo not drawn) | – | – | inactive | inactive
C=C1CCC2C(OC(=O)C2(O)COC(C)=O)C2C(=C)C(O)CC12 (stereo not drawn) | – | – | inactive | inactive
CN(C)C(=O)COC(=O)c1cc(-c2ccc(C3CCNCC3)cc2)c2ccc(-c3ccc(C(F)(F)F)cc3)cc2c1 | – | – | 4.61 µM (active) | 5.17 µM (active)
CC(N)C1CCC(C(=O)Nc2ccncc2)CC1 (stereo not drawn) | – | – | inactive | inactive
C=C1C(=O)OC2C3=C(C)C(=O)CC3C(C)CC(O)C12 (stereo not drawn) | – | – | 13 µM (active) | 6.51 µM (active)
C=C1[C@H]2CC[C@]3(O)[C@@](CC[C@@H]4[C@](C)(C(=O)O)CCC[C@]43C)(C2)[C@H]1OC(=O)/C(C)=C\C | – | – | inactive | inactive
CC(C)(C)[C@H](NC(=O)c1ccc(N)c(Cl)c1)C(=O)N1CCC[C@H]1C(=O)N[C@H](C#N)CC(=O)O | – | – | inactive | inactive
